Shown are actives, neighbours in structure and some others; about 3.9% of the full set was active somewhere.
Rtt109 Vps75 = inhibitors of C. albicans Rtt109/Vps75 HAT, primary screen, biochemical, ThioGlo CoA-SH fluorescence, plate reader. AID 540336, 2011. Histone acetyltransferase RTT109 (Candida albicans (strain SC5314 / ATCC MYA-2876)), …. 0.16% of 330,000 active. inhibition, % at 34.9 µM. purified Rtt109/Vps75, 4 h;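 active means inhibition of at least 50% in every replicate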
Target sequence (Q5AAJ8 whole entry, looked up): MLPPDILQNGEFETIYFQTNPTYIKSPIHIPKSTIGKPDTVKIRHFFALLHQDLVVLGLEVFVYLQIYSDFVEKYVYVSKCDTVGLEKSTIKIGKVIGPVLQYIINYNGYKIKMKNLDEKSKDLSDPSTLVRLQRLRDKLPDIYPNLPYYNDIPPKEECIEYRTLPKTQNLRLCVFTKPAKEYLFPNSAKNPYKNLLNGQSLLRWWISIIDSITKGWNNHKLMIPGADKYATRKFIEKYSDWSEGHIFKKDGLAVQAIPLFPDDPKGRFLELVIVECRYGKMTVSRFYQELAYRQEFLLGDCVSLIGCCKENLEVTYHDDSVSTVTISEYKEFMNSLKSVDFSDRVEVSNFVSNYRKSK
TPT1 inh = Candida albicans TPT1 enzyme inhibitors, primary screen, biochemical, fluorescence polarization; tRNA 2'-phosphotransferase TPT1 (Candida albicans SC5314); inhibition, % at 5 µM; 0.81% of 300,000 active; recombinant caTPT1, FP RNA substrate dephosphorylation; AID 1962, 2009;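 active means inhibition above the mean of all tested compounds plus 3 SD, set per screening campaign, cut at about 24% in these data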;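 further: plate controls were DMSO alone for no effect and ferristatin control at 100 nM for full effect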
WT yeast gro inh = growth inhibition of WT strain, primary screen, mitochondrial fusion inhibitor project, WT and mutant strains, chemical genetic | mitochondrial fusion phenotypic screen | inhibition, % at 10 µM | 2.1% of 190,000 active | AID 1362, 2008; in the data active means inhibition above about 58%; tested in S. cerevisiae
SKKanGAS inh = S. pyogenes SKKanGAS growth inhibitors in kanamycin, primary screen, streptokinase expression inhibitor project, SKKanGAS strain, BacTiter-Glo luminescence; inhibition, % at 7.5 µM; 1.3% of 300,000 active; 6 h; AID 1662, 2009;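 active means mean replicate score, as percent of positive control median, at least 50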;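 further: strain carries kanamycin resistance gene driven by streptokinase promoter and grows in 40 µg/ml kanamycin; loss of luminescence reflects streptokinase promoter inhibition or plain growth inhibition; 0% = median of DMSO wells and 100% = positive control at its reference dose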
PHOSPHO1 block = PubChem AID 1565. inhibition, % at 13.3 µM. recombinant PHOSPHO1, absorbance phosphatase assay. 1.1% of 290,000 active. Phosphoethanolamine/phosphocholine phosphatase (Homo sapiens), Q8TCT1; in the data active means inhibition above about 60%
Target sequence (Q8TCT1 whole entry, looked up): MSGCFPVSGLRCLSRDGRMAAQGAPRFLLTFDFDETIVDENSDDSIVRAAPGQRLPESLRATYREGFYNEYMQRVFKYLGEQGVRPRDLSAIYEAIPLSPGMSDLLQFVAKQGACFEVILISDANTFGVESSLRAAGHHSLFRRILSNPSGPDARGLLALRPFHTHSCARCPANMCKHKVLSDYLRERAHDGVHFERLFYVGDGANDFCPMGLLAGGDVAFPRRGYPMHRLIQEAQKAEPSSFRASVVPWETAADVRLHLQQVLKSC
Platelet DG rel = inhibitors of platelet dense granule secretion, primary screen, cell-based, MLPCN, human platelets | 0.22% of 300,000 active | AID 1663, 2009 | inhibition, %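 (compounds screened at 7.5 µM in platelet-rich plasma)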 | human platelet-rich plasma, SFLLRN dense granule ATP release, luminescence;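 active means mean replicate score, as percent of positive control, at or above 50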
Numbers without * were called inactive.

What do the screens show for `CCN(C(=O)COC(=O)c1cc2ccccc2cc1OC)c1c(N)n(Cc2ccccc2)c(=O)[nH]c1=O`?
Rtt109 Vps75: 7

What do the screens show for `CCOc1ccc(NC(=O)CN(C)C(=O)C2CC(=O)N(c3cccc(SC)c3)C2)cc1OCC` (stereo not drawn)?
Rtt109 Vps75: -1

Results for Cn1nc(-c2ccc(Cl)cc2)nc2c(=O)n(C)c(=O)nc1-2 ?
Rtt109 Vps75: 8; TPT1 inh: -38; WT yeast gro inh: -12; SKKanGAS inh: 84*; PHOSPHO1 block: 30; Platelet DG rel: 8

Results for Cc1cc(OCCCCCn2ccnc2)cc(C)c1Cl ?
Rtt109 Vps75: 20; TPT1 inh: 0; WT yeast gro inh: 47; SKKanGAS inh: 33; PHOSPHO1 block: 6; Platelet DG rel: -4

Results for Cc1ccc(S(=O)(=O)N2CCOCC2)cc1C(=O)NC1=NCCS1 ?
Rtt109 Vps75: 4

What do the screens show for `CCc1nnc(NC(=O)c2ccc(OC)c(S(=O)(=O)N3CCCC3)c2)s1`?
Rtt109 Vps75: 3

Results for CCOc1cc(/C=C/c2cc(C(=O)O)c3ccccc3n2)ccc1O ?
Rtt109 Vps75: 9; TPT1 inh: 1; WT yeast gro inh: 10; SKKanGAS inh: 11; PHOSPHO1 block: -18; Platelet DG rel: 25

Results for O=C(c1cccc(F)c1)N1CCN(c2cc(N3CCCCC3)c(F)cc2[N+](=O)[O-])CC1 ?
Rtt109 Vps75: -7; TPT1 inh: 1; WT yeast gro inh: 61*; SKKanGAS inh: 17; PHOSPHO1 block: -4; Platelet DG rel: -2

How did N#Cc1c(-c2ccco2)c2c([nH]c1=S)CCCC2 do in these assays?
Rtt109 Vps75: 24; TPT1 inh: 4; WT yeast gro inh: 1; SKKanGAS inh: -4; PHOSPHO1 block: 62*; Platelet DG rel: 4

What do the screens show for `CC(C)(C)c1ccc(OCC(=O)Nc2ccc(C(=O)Nc3ccccc3C(=O)O)cc2)cc1`?
Rtt109 Vps75: 3; TPT1 inh: -1; SKKanGAS inh: 83*; PHOSPHO1 block: -10; Platelet DG rel: 11

How did COc1ccc(C2C(C(=O)c3cccs3)=C(O)C(=O)N2c2nncs2)cc1 (stereo not drawn) do in these assays?
Rtt109 Vps75: 6; TPT1 inh: -36; WT yeast gro inh: 6; SKKanGAS inh: -8; PHOSPHO1 block: 71*; Platelet DG rel: -5

Results for Cc1ccc(NC(=O)C(=O)Nc2ccc(C)cn2)nc1 ?
Rtt109 Vps75: -6; TPT1 inh: -3; WT yeast gro inh: 1; SKKanGAS inh: 2; PHOSPHO1 block: -3; Platelet DG rel: -2

What do the screens show for `Cc1ccc(-c2nnc(SCC(=O)N3CCOCC3)nc2-c2ccc(C)cc2)cc1`?
Rtt109 Vps75: -2; TPT1 inh: 5; WT yeast gro inh: 74*; SKKanGAS inh: 0; PHOSPHO1 block: 68*; Platelet DG rel: 0

What do the screens show for `COc1ccc(C)cc1N=Nc1ccc(O)c2ncccc12`?
Rtt109 Vps75: 5; WT yeast gro inh: 20; SKKanGAS inh: 94*; PHOSPHO1 block: -17; Platelet DG rel: 2

How did COc1ccc(NC(=O)CN(C)C(=O)C2CC(=O)N(c3ccc4c(c3)OCCO4)C2)cc1 (stereo not drawn) do in these assays?
Rtt109 Vps75: 6; TPT1 inh: 3; SKKanGAS inh: -4; Platelet DG rel: 5

What do the screens show for `Cc1ccc(O)c(C2=NNC(O)(C(F)(F)F)C2)c1` (stereo not drawn)?
Rtt109 Vps75: 5; TPT1 inh: -1; WT yeast gro inh: 15; SKKanGAS inh: 9; PHOSPHO1 block: 1; Platelet DG rel: 10

How did CCC(=O)NC(c1ccc(C)cc1)c1cc([N+](=O)[O-])c2cccnc2c1O (stereo not drawn) do in these assays?
Rtt109 Vps75: 5; TPT1 inh: -1; WT yeast gro inh: 0; SKKanGAS inh: 87*; PHOSPHO1 block: 11; Platelet DG rel: -2

How did CCOC(=O)c1cc2ccc3ccccc3c2s1 do in these assays?
Rtt109 Vps75: -4; TPT1 inh: -4; WT yeast gro inh: 60*; SKKanGAS inh: -2; PHOSPHO1 block: -1; Platelet DG rel: -22

How did C=CCc1c(C)nc(SC)nc1Nc1ccc(C(C)=O)cc1 do in these assays?
Rtt109 Vps75: 10; TPT1 inh: -3; WT yeast gro inh: -1; SKKanGAS inh: 4; PHOSPHO1 block: 74*; Platelet DG rel: 0

Results for CC1(C)Cc2c(cnn2-c2ccc(F)cc2)C(NC(=O)c2ccco2)C1 (stereo not drawn) ?
Rtt109 Vps75: -22; TPT1 inh: -4; SKKanGAS inh: 1; PHOSPHO1 block: -4; Platelet DG rel: 2

How did CC(C(=O)N1CCc2ccccc21)N1CCN(Cc2ccccc2)CC1 (stereo not drawn) do in these assays?
Rtt109 Vps75: -2; TPT1 inh: 2; SKKanGAS inh: 11; PHOSPHO1 block: 15; Platelet DG rel: -2

Results for CCN(CC)c1nc(-c2ccccc2)ncc1S(=O)(=O)c1ccc(C)cc1 ?
Rtt109 Vps75: 1; TPT1 inh: -5; WT yeast gro inh: 62*; SKKanGAS inh: 15; PHOSPHO1 block: 39; Platelet DG rel: -12

What do the screens show for `O=C(Nc1cc2c3c(c1)CC(=O)N3CCC2)C1CC1`?
Rtt109 Vps75: -6; TPT1 inh: -1; SKKanGAS inh: 13; Platelet DG rel: 8

What do the screens show for `CC(C)(C)c1ccc(-c2nnc(SCC(=O)O)n2N)cc1`?
Rtt109 Vps75: 2; TPT1 inh: -3; WT yeast gro inh: -19; SKKanGAS inh: -13; PHOSPHO1 block: 75*; Platelet DG rel: 4

How did CC(C)(C)N(Cc1ccccc1)C(=O)COc1cccnc1[N+](=O)[O-] do in these assays?
Rtt109 Vps75: 2; TPT1 inh: 0; SKKanGAS inh: 52*; PHOSPHO1 block: 36; Platelet DG rel: 11

Results for Cc1ccc(Oc2nc(C(F)(F)F)nc3ccccc23)cc1 ?
Rtt109 Vps75: -3; TPT1 inh: -5; WT yeast gro inh: 40; SKKanGAS inh: 27; PHOSPHO1 block: 22; Platelet DG rel: -1

What do the screens show for `CCC(=O)Nc1ccc(-c2nnc(SCc3ccc(C(=O)Nc4nccs4)cc3)n2CC)cc1`?
Rtt109 Vps75: -2; TPT1 inh: 0; WT yeast gro inh: 60*; SKKanGAS inh: 6; PHOSPHO1 block: 10; Platelet DG rel: 17

How did Cc1ccc(NC(=O)COc2ccc3c(c2)OCO3)c(C)c1 do in these assays?
Rtt109 Vps75: -4

Results for CC(C)(C)c1ccc(C(=O)N/N=C2\C3CN4CCN(C3)CC2(c2ccccc2)C4)cc1 ?
Rtt109 Vps75: 10; TPT1 inh: -4; WT yeast gro inh: 98*; SKKanGAS inh: -1; PHOSPHO1 block: 11; Platelet DG rel: -13

How did Cn1c(=O)c(C(=O)Nc2ccccc2S(N)(=O)=O)c(O)c2ccccc21 do in these assays?
Rtt109 Vps75: -8; TPT1 inh: 0; SKKanGAS inh: 0; PHOSPHO1 block: 28; Platelet DG rel: 7

How did COc1ccc(NC(=O)NCc2ccccn2)cc1 do in these assays?
Rtt109 Vps75: -6; TPT1 inh: -3; WT yeast gro inh: -19; SKKanGAS inh: 5; PHOSPHO1 block: -4; Platelet DG rel: -2

How did CCCCC(=O)NC(c1ccc(Cl)cc1Cl)c1ccc2cccnc2c1O (stereo not drawn) do in these assays?
Rtt109 Vps75: 3; SKKanGAS inh: 92*; PHOSPHO1 block: 3; Platelet DG rel: 1

High-throughput results deposited in PubChem by several laboratories.
